RTF Ca sens inh: cardiac RTF calcium desensitization. AID 493244. IANBD-labeled cardiac RTF, Ca2+ fluorescence. P19429+P45379. 340,000 tested, 0.12% active. inhibition, % at 7.15 µM;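 active = inhibition above the mean inhibition of all tested compounds plus 3 SD, cut at about 17% in these data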;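 note: assay run at fixed EC70 calcium of 1.6 mM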
LANA-H2B inh: blocks KSHV LANA binding to histone H2A/H2B. cell-free LANA-H2A/H2B peptide, fluorescence polarization. 320,000 tested, 0.6% active. Q9QR71. inhibition, % (concentration not given with the values); in the data active = inhibition mostly above about 10%, no sharp cut-off; inactive = mostly below about 6.7%
Target sequence (Q9QR71 whole entry, looked up): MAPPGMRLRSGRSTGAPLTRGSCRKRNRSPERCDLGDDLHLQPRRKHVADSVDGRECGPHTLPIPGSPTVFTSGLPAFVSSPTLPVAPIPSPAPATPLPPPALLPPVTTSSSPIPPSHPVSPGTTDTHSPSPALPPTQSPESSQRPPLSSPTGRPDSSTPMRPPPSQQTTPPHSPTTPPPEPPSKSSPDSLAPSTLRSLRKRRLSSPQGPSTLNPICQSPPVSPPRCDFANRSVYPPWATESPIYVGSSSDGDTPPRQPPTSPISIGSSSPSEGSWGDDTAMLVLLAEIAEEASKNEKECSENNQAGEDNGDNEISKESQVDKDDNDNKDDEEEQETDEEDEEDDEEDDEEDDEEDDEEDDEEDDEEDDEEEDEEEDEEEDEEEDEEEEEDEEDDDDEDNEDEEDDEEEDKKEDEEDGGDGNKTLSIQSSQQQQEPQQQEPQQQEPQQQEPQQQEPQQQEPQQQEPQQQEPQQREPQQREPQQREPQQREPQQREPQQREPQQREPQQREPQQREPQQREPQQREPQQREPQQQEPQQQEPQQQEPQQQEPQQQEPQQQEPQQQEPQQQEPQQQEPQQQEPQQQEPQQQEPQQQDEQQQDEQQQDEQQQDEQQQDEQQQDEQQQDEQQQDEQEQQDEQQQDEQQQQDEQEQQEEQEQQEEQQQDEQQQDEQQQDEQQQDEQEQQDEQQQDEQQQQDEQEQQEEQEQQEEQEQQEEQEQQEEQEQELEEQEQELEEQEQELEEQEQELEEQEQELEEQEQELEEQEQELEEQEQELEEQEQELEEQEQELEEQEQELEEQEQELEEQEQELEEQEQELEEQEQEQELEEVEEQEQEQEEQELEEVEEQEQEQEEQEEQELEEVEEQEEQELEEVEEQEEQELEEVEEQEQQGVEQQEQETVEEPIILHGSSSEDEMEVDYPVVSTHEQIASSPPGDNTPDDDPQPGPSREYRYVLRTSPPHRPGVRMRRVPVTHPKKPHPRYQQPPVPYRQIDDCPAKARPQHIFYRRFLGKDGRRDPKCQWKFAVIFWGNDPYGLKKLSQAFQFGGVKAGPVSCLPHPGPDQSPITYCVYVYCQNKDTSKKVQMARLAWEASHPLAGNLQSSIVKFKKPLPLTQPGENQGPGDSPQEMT
cardiac RTF act: increases calcium sensitivity of human cardiac regulated thin filaments | activation, % at 7.2 µM | 340,000 tested, 0.24% active | IANBD-labeled TnC RTF fluorescence at EC20 calcium; 0% EC20 calcium, 100% full calcium | P19429+P45379 | AID 493008;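 active = activation above the mean over all tested compounds plus 3 SD, cut at about 30% in these data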;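 note: rise in fluorescence read as greater calcium sensitivity of cardiac thin filaments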
Keap1-Nrf2 PPI: inhibitors of human Keap1-Nrf2 protein-protein interaction; inhibition, % at 9.4 µM; 340,000 tested, 0.15% active; Keap1 Kelch-Nrf2 peptide fluorescence polarization, 1536-well; Q14145; in the data active = inhibition above about 12%;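 note: human Keap1 Kelch domain with fluorescein labeled Nrf2 9mer peptide probe; higher means more block of Keap1 binding to Nrf2 peptide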
C-LANA FP: blocks KSHV LANA C-terminal domain binding to DNA; MBP-C-LANA/FAM-LBS DNA binding, fluorescence polarization; 340,000 tested, 0.078% active; AID 504423; inhibition, % at 9 µM;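 active = highest replicate inhibition at or above 60% at 9 µM, even if other replicates fall short; inactive = all replicates below 60% inhibition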
Of the large screens only hits and unclear results are named; the others gave an inactive call. The list is not random: actives were taken first. Their share in the collection is about 1%.

CC(OC(=O)c1ccccc1O)C(=O)Nc1ccc(Cl)cn1 (stereo not given)	none
COc1ccc(CNC(=O)C2(CC3CC(c4ccccc4)=NO3)CCN(C(=O)C3CCCC3)CC2)cc1 (stereo not given)	none
O=C(CCc1ccco1)CCc1ccco1	none (no result: LANA-H2B inh)
Cc1cc(-c2csc(N)n2)c(C)n1CCc1ccccc1	none
COc1ccc(OC)c(CCNC(=O)C2CCN(c3ncnc4c3nc3n4CCCCC3)CC2)c1	none
N#Cc1cc(C(=O)c2ccccc2O)cn(-c2nccs2)c1=O	cardiac RTF act 62
CCOC1=NN(c2ccc(Cl)cc2)C(=O)/C1=C\N(C)C	none
Cc1nn(C)c(C)c1N1C(=O)c2cccc3c(N)ccc(c23)C1=O	LANA-H2B inh 133, cardiac RTF act active, Keap1-Nrf2 PPI 116, C-LANA FP 183
CNC[C@H]1Oc2ccc(NC(=O)Cc3cn(C)c4ccccc34)cc2CC(=O)N([C@@H](C)CO)C[C@H]1C	LANA-H2B inh 16
NNC(=O)c1cc(O)c(O)c(O)c1	C-LANA FP 81
CN(C)C1=NC[C@H](Cc2ccccc2)N1CC1CCCCCC1	none
CC(C)NC(=O)CSc1ccccc1C(=O)N1CCN(S(=O)(=O)/C=C/c2ccccc2)CC1	LANA-H2B inh 17.2
CN1CCc2c(sc(/N=C/c3cccs3)c2C(N)=O)C1	cardiac RTF act 31
CC(=O)c1ccc(CCCCCCCCCC(=O)O)s1	LANA-H2B inh 2.8
COc1cccc(C(=O)NNC(=O)Cc2cccs2)c1	none
CN1CCC/C1=C/C=C1\SC(=S)NC1=O	cardiac RTF act 471
CCOC(=O)c1c(C)[nH]c(C(=O)OCC(=O)N2CCN(S(=O)(=O)c3ccc(C)cc3C)CC2)c1C	LANA-H2B inh 122
CCCCC(=O)Nc1ccc2c(c1)nc(CCN1CCN(C)CC1)n2C	none
Cc1cc(Br)ccc1NC(=O)CN1C(=S)NC(C)(C)CC1C (stereo not given)	none
CCCCC[C@H]1CN(C2CCCCC2)C(=O)[C@@H]1CC(=O)NCc1ccccc1	none
COc1ccc(/C=N/OCC(=O)Nc2nc3ccccc3s2)cc1	none
COc1ccc(OCCN2CCN(C(=O)c3ccc(OC)cc3)CC2)cc1	LANA-H2B inh 14
CCN(C[C@H]1N[C@@](Cc2ccccc2)(C(=O)OC)[C@H]2C(=O)N(Cc3ccccc3)C(=O)[C@@H]12)S(=O)(=O)c1ccc(OC(F)(F)F)cc1	LANA-H2B inh active
COc1ccc(C(=O)CCN2CCCCCC2)cc1	LANA-H2B inh 12
Cn1c(O)c(/C=N/NC(=O)c2cc3ccccc3cc2O)c2ccccc21	cardiac RTF act 40
Cn1c(SCC(=O)NCc2ccc(F)cc2)nc2c([nH]c3ccccc32)c1=O	none (no result: RTF Ca sens inh, cardiac RTF act, Keap1-Nrf2 PPI, C-LANA FP)
C=CCn1c(O)c(CN2CCCCC2)c(C)c(C#N)c1=O	none
O=C(O)C1Nc2c(O)cccc2C2C=CCC12 (stereo not given)	RTF Ca sens inh 34
O=c1[nH]c2ccccc2nc1/C=C(\O)c1cccs1	cardiac RTF act 61
CCN(CC)c1nc2ccccc2nc1C(C#N)C(=O)NCCc1ccccc1 (stereo not given)	cardiac RTF act 66
CCN(CC)c1ccc2cc(C(=O)Nc3ccccn3)c(=O)oc2c1	cardiac RTF act 52.8
FC(F)(F)c1cccnc1-n1cncn1	LANA-H2B inh 13
COc1cc2c3c(c1)C1(C(=O)N3C(C)(C)C=C2C)C(C#N)=C(N)Oc2cc(C)oc(=O)c21 (stereo not given)	LANA-H2B inh 60
CC(=O)Nc1ccc(S(=O)(=O)N2CCN(C(=O)c3ncoc3-c3ccc(C)cc3)CC2)cc1	none
COc1cccc(NC(=O)CN(C)C(=O)C23CC4CC(CC(Cl)(C4)C2)C3)c1	LANA-H2B inh 42
CC(C)Oc1ccc(S(=O)(=O)N2CCOCC2)cc1NC(=O)CC1OC(=O)c2ccccc21 (stereo not given)	LANA-H2B inh 16
Cc1cc(C)cc(NC(=O)C(=S)NCc2ccccc2)c1	LANA-H2B inh 43
CCC(=O)Nc1nnc(CSCc2ccc(F)cc2)s1	none
O=C1CCN2C=Nc3cccc4ccc1c2c34	LANA-H2B inh 114, cardiac RTF act 703, Keap1-Nrf2 PPI 140, C-LANA FP 152
COc1ccc2c(/C=C/c3cc[n+](C)cc3)c[nH]c2c1	none
Cc1cc(C)n(-c2ccc(NC(=O)C3CCCCN3C(=O)c3ccoc3)cc2)n1 (stereo not given)	LANA-H2B inh 55
N#Cc1cc2c(nc1SCc1ccccc1)CCC2	none
Cc1cccc(CC2CC(=O)N(c3ccc(C)cc3Br)C2=O)c1 (stereo not given)	LANA-H2B inh 26
CN1CCc2cccc3c2[C@@H]1Cc1ccc(O)c(O)c1-3	LANA-H2B inh active
COc1cc2ccccc2nn1	none
O=S(=O)(NC1CC1)c1ccc(S(=O)(=O)N2CCC3(CC2)OCCO3)cc1	LANA-H2B inh 18.9
COC(=O)c1ccc(C(=O)OC)c(NC(=O)C2CCCO2)c1 (stereo not given)	LANA-H2B inh 16
N#Cc1c2nc3ccccc3nc2n2cc(NC(=O)c3ccc(F)cc3)ccc12	none (no result: LANA-H2B inh)
CCN(CC)c1ccc2cc(-c3nc(-c4cc5ccccc5oc4=O)cs3)c(=O)oc2c1	cardiac RTF act 95 (no result: LANA-H2B inh)
CCCc1c(C(=O)NNc2ccccc2OC)cnn1-c1ccccc1	LANA-H2B inh 18
Cc1ccsc1C(=O)Nc1nc2ccccc2[nH]1	none
C=C1c2cccc(O)c2C(O)=C2C(=O)[C@]3(O)C(O)=C(C(N)=O)C(=O)[C@@H](N(C)C)[C@@H]3[C@@H](O)[C@H]12	C-LANA FP 75
CCOc1ccc(NC(=O)CN(C)C(=O)c2ccc3c(c2)S(=O)(=O)N=C2CCCCCN23)cc1OCC	none (no result: LANA-H2B inh)
CSC(=NC(C)c1ccccc1)NS(=O)(=O)c1cccs1 (stereo not given)	none
CC(OC(=O)c1ccc(S(=O)(=O)N(C)C)cc1)C(=O)Nc1ccc(Cl)cn1 (stereo not given)	LANA-H2B inh 12
Cc1c(C(=O)Nc2ccc(F)cc2)cn2c(nc3ccccc32)c1C#N	LANA-H2B inh 97
O=S1(=O)N=C(c2ccccc2)c2ccccc21	none
Clc1cccc(Cl)c1/C=C/c1nc2ccccc2[nH]1	LANA-H2B inh 11
Oc1ccccc1/C=N/Nc1ncc(Br)cn1	LANA-H2B inh active
COc1cccc(F)c1C(=O)NC(=O)Nc1ccc2nc(C)oc2c1	cardiac RTF act 45
Cc1ccc(NC(=O)CN(C)C(=O)CCSc2ccc(F)cc2)cc1	LANA-H2B inh 18
CS(=O)(=O)N(CC(=O)NCCSc1ccc(Cl)cc1)c1ccc2c(c1)OCO2	LANA-H2B inh 19
